Laboratory results taken from PubChem BioAssay (NCI).
This is part of a sample that, as a whole, favours compounds with a hit. Of some 83,000 tested, about 20% had one in any assay.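 How to read the values: 0–100, growth inhibition (40 = 60% inhibited); 0, no net growth; -100 to 0, cell death (-40 = 40% of starting cells died; -100 = all dead).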 Unmarked numbers belong to inactive results. The source made the active and inactive calls. Rule for the calls: active = growth percent below 10; inactive = the rest.

test system: HS 578T breast; assay: NCI-60 one-dose screen, 48 h (100 = growth as untreated, 0 = no growth, -100 = all killed); conditions: 10 µM

| SMILES | growth |
| --- | --- |
| N#Cc1ccc(-c2nn(-c3ccc(C(=O)O)cc3)cc2CNc2ccc(Oc3ccccc3)cc2)cc1 | 53.9% |
| COc1cc2c(cc1OC)CN(CCCCOc1cc(O)c3c(=O)cc(-c4ccccc4)oc3c1)CC2 | 74.2% |
| Cc1cc(=O)oc2cc(OCCCCOc3ccc(/C=C/C(=O)Nc4ccc(F)c(Cl)c4)cc3)ccc12 | 111% |
| COc1ccc(CN2[C@@H](C(=O)NCc3ccc(C(=O)NO)cc3)Cc3c([nH]c4ccccc34)[C@@H]2C2CC2)cc1 | -14.3% (active) |
| COC(=O)c1c(C(=O)OC)c2n(c1C)[C@@H]([C@@H](C)[C@H]1CC[C@H]3[C@@H]4CCC5=CC(=O)CC[C@]5(C)[C@H]4CC[C@]13C)SC2 | 56.6% |
| O=C1CCC(N2Cc3cc(CC(=O)Nc4ccc(N5CCCCC5)cc4)ccc3C2=O)C(=O)N1 (configuration not stated) | 27.4% |
| Cn1cc(-c2cc(N)n3nc(-c4c[nH]c5ccc(Br)cc45)cc3n2)c2cc(Br)cnc21 | -29% (active) |
| COc1ccc(C(=O)CSc2nnc(-c3c[nH]c4ccccc34)n2-c2ccccc2)cc1 | 15.5% |
| CC(C)C1=C[C@@]23CC[C@@H]4[C@](C)(CCC[C@]4(C)C(=O)NCc4ccccc4)[C@H]2C[C@@H]1[C@H]1C(=O)CCC(=O)[C@H]13 | 63.1% |
| Nc1nc(Nc2ccccc2)nn1Cc1c(Cl)cccc1Cl | 29.3% |
| Cc1ccc2nc(COc3ccc(C(=O)NNC(=S)NCCc4ccccc4)cc3)[nH]c2c1 | 41.1% |
| COc1cc2c3c(n(CCCn4ccnc4)c(=O)c2cc1OC)-c1nc2c(cc1C3=O)OCO2 | 119% |
